“And” between values parts separate entries of the source, which are not always exact repeats. Equal values may be shown once. The whole screen tested about 360,000 compounds, of which about 11,000 (3.1%) were called active. No stated cut-off is given here; in the data, active means activity change below about -30%; inactive means the rest. The full list was thinned out, with actives kept by preference.
Each molecule was assayed against D(1A) dopamine receptor (Homo sapiens) (UniProt P21728) (assay: Antagonist of Human D 1 Dopamine Receptor: qHTS). Settings: HEK293 TREx D1 cells, calcium flux, dopamine EC80; at 10 µM; active compounds read low.
Sequence of D(1A) dopamine receptor (Homo sapiens) (P21728 whole entry, looked up): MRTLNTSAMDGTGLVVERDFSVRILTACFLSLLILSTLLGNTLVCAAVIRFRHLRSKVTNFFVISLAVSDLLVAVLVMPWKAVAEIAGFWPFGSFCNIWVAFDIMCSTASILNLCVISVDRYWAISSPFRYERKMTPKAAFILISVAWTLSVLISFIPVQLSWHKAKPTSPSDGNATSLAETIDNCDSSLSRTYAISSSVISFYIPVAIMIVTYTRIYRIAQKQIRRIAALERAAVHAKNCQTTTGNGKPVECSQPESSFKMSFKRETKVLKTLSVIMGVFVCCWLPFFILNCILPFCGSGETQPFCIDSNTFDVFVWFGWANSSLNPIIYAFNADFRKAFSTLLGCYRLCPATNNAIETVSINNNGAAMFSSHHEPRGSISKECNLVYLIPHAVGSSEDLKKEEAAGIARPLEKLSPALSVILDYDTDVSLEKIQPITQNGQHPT
In short: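 Antagonism measured as reduced calcium response to an EC80 dopamine addition following 180 s compound pre-read; cells were inducible HEK293 Trex D1 plated overnight at 30 C, read kinetically at 1 cycle/sec.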
In the case of `Cc1cc(Cl)ccc1NC(=O)Cc1ccc(NC(=O)N2CCCCc3ccccc32)cc1`, the activity change, negative = inhibition was -3.59% (inactive). With `Cc1cccc(NC(c2cccc(F)c2)c2ccc3ccc(C)nc3c2O)n1` (stereo unspecified) the activity change, negative = inhibition was -16.7% (inactive). For `COc1ccccc1CNS(=O)(=O)c1ccc(C)cc1`, the activity change, negative = inhibition was -13.9% (inactive). In the case of `Cc1ccc(Cl)cc1NC(=O)C(C)n1nnc2sc(-c3ccccc3)cc2c1=O` (stereo unspecified), the activity change, negative = inhibition was -1.65% (inactive). For `Oc1c(C(c2ccccn2)N2CCOCC2)ccc2cccnc12` (stereo unspecified), the activity change, negative = inhibition was -33.9% (active). For `COc1ccc(C(=O)NC2CC2)cc1OC1CCN(C/C=C/c2ccccc2)CC1`, the activity change, negative = inhibition was -56.2% (active). `O=C(Nc1ccc(F)cc1F)c1ccc2c(=O)n3c(nc2c1)CCCCC3` was tested, and the activity change, negative = inhibition was 0.28% (inactive). In the case of `COc1ccc(S(=O)(=O)NCc2cccn2Cc2cccc(C)c2)cc1Cl`, the activity change, negative = inhibition was -21.8% (inactive). For `Cc1nn(CCOc2ccccc2)c(=O)n1-c1ccccc1F`, the activity change, negative = inhibition was -11.9% (inactive). For `CN(CC(=O)Nc1ccc(F)cc1)C(=O)c1ccc(-c2ccc(Cl)cc2)o1`, the activity change, negative = inhibition was -13.8% (inactive). `COc1cc(OC)c(-n2cc(-c3ccc(Cl)cc3)[nH]c2=O)cc1Cl` was tested, and the activity change, negative = inhibition was -36.2% (active). In the case of `CCOC(=O)c1ccc(NC(=O)CC2C(=O)N(c3ccccc3)C(=O)N2Cc2cccs2)cc1` (stereo unspecified), the activity change, negative = inhibition was -10.5% (inactive). For `CCOc1ccccc1C(=O)NCC(c1ccc(N(C)C)cc1)N1CCCC1` (stereo unspecified), the activity change, negative = inhibition was -18.8% (inactive). `Cc1ccc(C)c(S(=O)(=O)c2nnn3c2nc(N2CCOCC2)c2sccc23)c1` was tested, and the activity change, negative = inhibition was -17.7% (inactive). `CCCCOc1ccc(Cn2c(=O)oc3ccc(C)cc32)cc1OC` was tested, and the activity change, negative = inhibition was -3.29% (inactive). `COc1ccc(Cn2cc(C(=O)c3ccc(C)cc3)c(=O)c3cc(OC)c(OC)cc32)cc1` was tested, and the activity change, negative = inhibition was -0.034% (inactive). In the case of `CCOc1ccc(CNC(=O)c2cc(-c3ccc(Cl)s3)nc3ccccc23)cc1`, the activity change, negative = inhibition was 13.1% (inactive). With `O=C(NNC(=O)c1ccc(-n2cncn2)c([N+](=O)[O-])c1)c1ccccc1` the activity change, negative = inhibition was -5.21% (inactive). For `Cc1ccc(C)c(N2C(=O)N(Cc3c(F)cccc3Cl)c3ccccc3S2(=O)=O)c1`, the activity change, negative = inhibition was -19.3% (inactive). `O=C(O)c1ccc(Cn2c(SCc3ccc(F)cc3)nc3ccncc32)cc1` was tested, and the activity change, negative = inhibition was 11.2% (inactive). In the case of `CCc1ccccc1OCCSc1nc(-c2cccs2)nc2cc(=O)[nH]n12`, the activity change, negative = inhibition was -43.9% (active). With `Cc1cc(O)c(C(c2ccccc2)N2CCN(c3ccccc3F)CC2)c(=O)n1Cc1ccco1` (stereo unspecified) the activity change, negative = inhibition was -28.1% (inactive). For `CCOc1ccc(-c2n[nH]c3c2C(c2ccccc2OC)N(c2ccc(Br)cc2)C3=O)cc1` (stereo unspecified), the activity change, negative = inhibition was 9.65% (inactive). With `CCOC(=O)c1ccc(NC(=O)C2CCN(S(=O)(=O)c3ccc4c(c3)CCCC(=O)N4)CC2)cc1` the activity change, negative = inhibition was 2.67% (inactive). In the case of `COc1ccc(OCc2ccc(-c3nc(C#N)c(N4CCN(c5ccccc5)CC4)o3)o2)cc1`, the activity change, negative = inhibition was -27.6% (inactive). `CC(C)c1ccc(C2CC(=O)N3CN(C4CCCCC4)CSC3=C2C#N)cc1` (stereo unspecified) was tested, and the activity change, negative = inhibition was -4.95% (inactive). With `Cc1ccc(Nc2c(-c3ccc(C)cc3)nc3cnccn23)cc1` the activity change, negative = inhibition was 12.3% (inactive). For `CCc1ccc(NC(=O)N2CCN(C(=O)c3nsc4ccccc34)CC2)cc1`, the activity change, negative = inhibition was -22.5% (inactive). `COc1cccc(CNCCSc2nnnn2C)c1OCc1ccccc1Cl` was tested, and the activity change, negative = inhibition was -5.2% (inactive). `COc1ccc(NC(=O)Nc2cccc(-c3noc(C)n3)c2)cc1` was tested, and the activity change, negative = inhibition was 8.89% (inactive). For `COc1cc(-c2noc(-c3ccc(N4CCCC4)c([N+](=O)[O-])c3)n2)cc(OC)c1OC`, the activity change, negative = inhibition was -3.41% (inactive). With `Cn1c(=O)cc(OCC(=O)N2CCN(c3ccccc3)CC2)c2ccccc21` the activity change, negative = inhibition was -4.64% (inactive). `Cc1oc(-c2ccccc2F)nc1CN1CCC(C(=O)NCCc2ccc(Cl)cc2)CC1` was tested, and the activity change, negative = inhibition was -10.2% (inactive). For `CCCOc1ccc(NC(=O)CC2C(=O)N(c3ccccc3)C(=O)N2Cc2ccco2)cc1` (stereo unspecified), the activity change, negative = inhibition was -3.01% (inactive). In the case of `COc1cccc(CNC(=O)CCc2nc(-c3ccc(C)cc3)no2)c1`, the activity change, negative = inhibition was -1.26% (inactive). For `COc1ccc(/C=C/c2noc(-c3ccccc3O)n2)cc1OC`, the activity change, negative = inhibition was 4.82% (inactive). `COc1cccc(N2CCN(S(=O)(=O)c3cc(Br)cc4c3N(C(=O)C3CC3)CC4)CC2)c1` was tested, and the activity change, negative = inhibition was -4.38% (inactive). With `Cc1cccc2c1-c1sc(C(=O)NCCCN3CCc4ccccc4C3)cc1CO2` the activity change, negative = inhibition was -31.8% (active). `CCn1c(Cc2ccccc2)nnc1SCC(=O)Nc1ccccc1` was tested, and the activity change, negative = inhibition was -30.1% (active). `O=C1c2cccc3c([N+](=O)[O-])ccc(c23)C(=O)N1CC1CCCO1` (stereo unspecified) was tested, and the activity change, negative = inhibition was -30.6% (active). With `Cc1cccc(CCNC(=O)c2ccc3c(c2)nc2n3CCC(C)C2)c1` (stereo unspecified) the activity change, negative = inhibition was 2.06% (inactive). With `CC(C)Oc1ccc(CNC(=O)C2CCN(c3nc4ccccc4n(C)c3=O)CC2)cc1` the activity change, negative = inhibition was 18.8% (inactive). In the case of `O=C(C1CCCN(S(=O)(=O)c2cccc3nonc23)C1)N1CCN(c2ccccc2F)CC1` (stereo unspecified), the activity change, negative = inhibition was 10.7% (inactive). For `O=C(c1cnn(-c2ccc(F)cc2)c1-n1cccc1)N1CCN(c2ccc(F)cc2)CC1`, the activity change, negative = inhibition was 1.87% (inactive). `Nc1nc(NC(=O)/C=C/c2ccccc2)nn1-c1ccccc1` was tested, and the activity change, negative = inhibition was -60.9% (active). For `O=C1CCCc2c1[nH]c1ccc(Br)cc21`, the activity change, negative = inhibition was 12% (inactive). In the case of `CCc1cccc(NC(=O)CCC(=O)O)c1`, the activity change, negative = inhibition was -45.7% (active). `FC(F)(F)Oc1ccc(NC(=S)NCc2ccccc2)cc1` was tested, and the activity change, negative = inhibition was -19.3% (inactive). `CCOc1ccc(N(CC(=O)NC2CCCCCC2)S(=O)(=O)c2c(C)[nH]c(=O)[nH]c2=O)cc1` was tested, and the activity change, negative = inhibition was 7.77% (inactive). With `COc1cccc(C2C(C(=O)Nc3ccc(C)cc3C)=C(C)Nc3c(C(=O)Nc4ccccc4)cnn32)c1` (stereo unspecified) the activity change, negative = inhibition was 0.0774% (inactive). In the case of `CCOC(=O)c1c(NC(=O)COc2cc(C)ccc2C(C)C)sc(C)c1C`, the activity change, negative = inhibition was 8.46% (inactive). In the case of `CCOC(=O)C1CCN(c2nc3c(S(=O)(=O)c4ccc(CC)cc4)nnn3c3ccc(Cl)cc23)CC1`, the activity change, negative = inhibition was -7.85% (inactive). `CCN(CC)CCN(C(=O)c1cc(Cl)sc1Cl)c1nc2cc3c(cc2s1)OCO3` was tested, and the activity change, negative = inhibition was -2.46% (inactive). In the case of `Cc1cccc(C(=O)Nc2ccc(S(=O)(=O)N3CCCCC3c3cccnc3)cc2)c1` (stereo unspecified), the activity change, negative = inhibition was -26.5% (inactive). For `CSc1ccccc1NC(=O)CCS(=O)(=O)c1nc(-c2cccs2)cc(C(F)(F)F)n1`, the activity change, negative = inhibition was 2.34% (inactive). For `COC(=O)c1cc(S(=O)(=O)N2CCN(c3cc(Cl)ccc3C)CC2)c[nH]1`, the activity change, negative = inhibition was 5.54% (inactive). With `COc1ccc(-c2noc(CSc3nc4ccc(C)cc4[nH]3)n2)cc1` the activity change, negative = inhibition was -1.27% (inactive). With `CCC1(C)CC(=O)c2c(ccc3oc(C(=O)Nc4ccc(C(C)=O)cc4)c(C)c23)O1` (stereo unspecified) the activity change, negative = inhibition was -2.38% (inactive). In the case of `C#CCOCCOCCOCCNc1nc(N2CCN(C(=O)[C@H](CCCCN)n3cc([C@@H](N)C(C)CC)nn3)CC2)nc(N2CCN(C(=O)[C@H](Cc3ccc(O)cc3)n3cc([C@@H](N)C(C)CC)nn3)CC2)n1` (stereo partly specified), the activity change, negative = inhibition was -11.3% (inactive). With `COc1ccc(C2(Nc3cccc(F)c3)C(=O)c3ccccc3C2=O)cc1` the activity change, negative = inhibition was -16% (inactive). In the case of `Cc1ccccc1NC(=S)N(CCCN1CCOCC1)Cc1cccs1`, the activity change, negative = inhibition was -5.87% (inactive). For `CC(C)(C)OC(=O)N1CCC(c2c(C(=O)NCCc3ccsc3)cnn2-c2ccc(F)cc2F)CC1`, the activity change, negative = inhibition was -6.33% (inactive). `CC1=Nc2cc(C(=O)NCc3ccc(C)cc3)ccc2Sc2ccc(Cl)cc21` was tested, and the activity change, negative = inhibition was 4.46% (inactive). With `Cc1cc(Cl)c(S(=O)(=O)Nc2ccc3c(c2)OCCO3)cc1OCC(N)=O` the activity change, negative = inhibition was -35.2% (active). With `C[C@H](NC(=O)c1nc[nH]c1C(=O)N[C@@H](C)C(=O)OC(C)(C)C)C(=O)OC(C)(C)C` the activity change, negative = inhibition was -89.3% (active). For `CCOC(=O)c1c(C)[nH]c(C2=NNC(=NC(C)COC)SC2)c1C` (stereo unspecified), the activity change, negative = inhibition was -30% (active). `COc1nc(Oc2ccc(=O)n(C)n2)nc(N(C)C)n1` was tested, and the activity change, negative = inhibition was -8.41% (inactive). With `COc1ccccc1CNc1ccc(-c2nc(-c3ccccc3C)no2)cc1[N+](=O)[O-]` the activity change, negative = inhibition was -10.5% (inactive). For `COc1cc(CNC(=O)c2cc3n(n2)CCCN(Cc2cccc(F)c2)C3=O)cc(OC)c1OC`, the activity change, negative = inhibition was -15.1% (inactive). For `COc1cc(C(CCN2CCN(c3ccccc3)CC2)c2c(OC)cc(OC)c3ccc(=O)oc23)cc(OC)c1OC` (stereo unspecified), the activity change, negative = inhibition was -74% (active). For `CCN(C(=O)Cn1cc(S(=O)(=O)N2CCN(c3ccccc3F)CC2)c2ccccc2c1=O)c1ccc(C)c(C)c1`, the activity change, negative = inhibition was -3.49% (inactive). In the case of `COc1cc(/C=C2\CCCc3c2nc2ccccc2c3C(=O)O)cc(Cl)c1O`, the activity change, negative = inhibition was -14.9% (inactive). For `Cc1nc2nc(SCC(=O)NC3CCC(C)CC3)nn2c(C)c1Cc1ccccc1Cl` (stereo unspecified), the activity change, negative = inhibition was -18.6% (inactive). In the case of `S=C(NCCc1ccccc1)NCC1CCCO1` (stereo unspecified), the activity change, negative = inhibition was 5.26% (inactive). `COc1ccc(-c2c(C)c3ccc(O)c(CN4CCN(C)CC4)c3oc2=O)cc1OC` was tested, and the activity change, negative = inhibition was -44.5% (active). With `CCOC(=O)[C@H]1[C@H]2COc3cc(OC)ccc3[C@@H]2N2C(=O)N(c3ccc(Br)cc3)C(=O)[C@@]12C` the activity change, negative = inhibition was -55.7% (active). For `Cc1ccc(NC(=O)c2cc(S(=O)(=O)NCCC3=CCCCC3)ccc2F)cc1C`, the activity change, negative = inhibition was -29.8% (inactive). With `Cc1ccc(OCCSc2nc3ccc(NC(=O)COc4ccc(C)cc4)cc3s2)cc1` the activity change, negative = inhibition was -5.49% (inactive). `O=C(Nc1ccccc1)OCc1cc(-c2ccc(Cl)cc2)on1` was tested, and the activity change, negative = inhibition was -32.2% (active). In the case of `CC(Oc1ccc(F)cc1F)C(=O)/C=C/N(C)C` (stereo unspecified), the activity change, negative = inhibition was 2.85% (inactive). `CCc1ccccc1NC(=O)c1ccc2c(c1)CCN2S(C)(=O)=O` was tested, and the activity change, negative = inhibition was 6.15% (inactive) and -13% (inactive). For `O=C(Cn1c(=O)n(Cc2cccs2)c(=O)c2cccnc21)Nc1ccc(F)cc1`, the activity change, negative = inhibition was 2.03% (inactive). `Cc1cccc(NC(=O)c2nc(S(=O)(=O)Cc3ccccc3)ncc2Cl)c1` was tested, and the activity change, negative = inhibition was -28.7% (inactive). `COc1ccc(NC(=O)c2ccc3oc(=O)c(S(=O)(=O)c4ccc(F)cc4)cc3c2)c(OC)c1` was tested, and the activity change, negative = inhibition was 4.65% (inactive). In the case of `COc1ccc(CNc2nc(-c3ccc(Cl)cc3)nn2C(=O)c2ccccc2)cc1`, the activity change, negative = inhibition was -0.876% (inactive). `O=C(Nc1ccc(S(=O)(=O)NCC2CCCO2)cc1)c1ccc(F)cc1` (stereo unspecified) was tested, and the activity change, negative = inhibition was -29.6% (inactive). For `COc1ccc(-n2ccnc(NCCc3ccc(Cl)cc3)c2=O)cc1OC`, the activity change, negative = inhibition was -3.67% (inactive). In the case of `COc1cc(NC(=O)CN2CCN(S(=O)(=O)c3ccc(Br)cc3)CC2)cc(OC)c1`, the activity change, negative = inhibition was -5.38% (inactive). In the case of `COc1ccc(O)c(C(=O)c2cnc3onc(C(C)C)c3c2)c1`, the activity change, negative = inhibition was -33.3% (active). In the case of `COc1ccc(OC)c(-n2nnc(-c3nc(-c4cc(OC)c(OC)c(OC)c4)no3)c2C)c1`, the activity change, negative = inhibition was -6.72% (inactive). For `COc1ccc(C)cc1NC(=O)COCc1cc(-c2cccs2)on1`, the activity change, negative = inhibition was 15% (inactive).
On the % scale 0 is the no-effect control and ±100 the full control effect.
